Bioassay records: PubChem BioAssay, National Center for Advancing Translational Sciences (NCATS)
Many of the other results were omitted from the sample, so hits are more common in it than they were.
Pf Dd2 inh: blocks in vitro growth of P. falciparum Dd2; P. falciparum Dd2 growth, SYBR Green, 72 h; Potency, µM (highest dose often 28.9 µM), inactives show top-dose activity, negative = inhibition, hits mostly inhibitors; 120,000 tested, 4.3% active; AID 1347417; active means well fitted inhibition curve with a large enough effect;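 further: plate controls were DMSO vehicle for no effect and reference drug for full effect; nearly all actives have a fitted effect of over 65% in size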
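Infected erythrocytes (Dd2, 0.3% parasitemia, 2.5% hematocrit final) are added to compound in RPMI-1640/Albumax II medium, grown 72 h at 37C in low oxygen, then lysed with saponin/Triton-X containing SYBR Green and read by fluorescence.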
Active calls of the source: *; [ ] = another dose, or the depositor's remark. Potency means the concentration at half of the fitted maximal effect.

What do the screens show for `O=C(Cc1ccccc1)N1CCC(O)(c2csc(CN3CCOCC3)n2)CC1`?
Pf Dd2 inh: 1%[44.1 µM]

Results for Cc1noc(C)c1CC(=O)NC1CCc2nn(C)c(=O)n2CC1 (stereo not given) ?
Pf Dd2 inh: 58%

Results for CN1C[C@H](O)C[C@H]1c1nnc2n1CCN(C(=O)CC1CCCC1)CC2 ?
Pf Dd2 inh: 12%

How did Oc1ccccc1-c1cc(-c2cccnc2)c2cncn2c1 do in these assays?
Pf Dd2 inh: 0.35µM*

How did O=C(c1ccn[nH]1)N1CCC(c2nc(CCOCC3CC3)no2)C1 (stereo not given) do in these assays?
Pf Dd2 inh: 39%

What do the screens show for `COc1cc(NC(=O)CCCN2C(=O)CCn3nc(-c4cn(C)c5ccccc45)cc32)cc(OC)c1`?
Pf Dd2 inh: 7.9µM*

What do the screens show for `CCc1ccc(CSc2nc(-c3ccccc3F)nc3c2Cc2c(CO)cnc(C)c2O3)cc1`?
Pf Dd2 inh: 10µM*

What do the screens show for `COc1ccc(C(=O)NC2CCN(C(=O)N3CC4CC(C3)[C@H]3CCCC(=O)N3C4)CC2)c(OC)n1` (stereo not given in full)?
Pf Dd2 inh: 5µM*

What do the screens show for `COc1ccc(-c2nnc3n2CCN(C(=O)c2ccccc2Cl)C3)cc1`?
Pf Dd2 inh: -29%

What do the screens show for `CS(=O)(=O)Nc1ccc(C2(C(=O)NCc3cccc(Cl)c3)CCCCC2)cc1`?
Pf Dd2 inh: -13%

Results for Cn1cc(S(=O)(=O)c2cccc(Cl)c2)c(=O)c2cc(F)c(N3CCCCC3)cc21 ?
Pf Dd2 inh: 5%

How did COc1cccc([S+](=O)([O-])N2CC(Oc3ccc(F)c(C)c3)C2)c1 do in these assays?
Pf Dd2 inh: inactive

What do the screens show for `O=C(N[C@H]1CCN2C(=O)N(c3ccc(F)c(Cl)c3)C(=O)[C@@H]2C1)c1ccncc1`?
Pf Dd2 inh: -24%[44.1 µM]

Results for Cn1ccc(CN2CCn3c(nn(-c4ccc(F)cc4F)c3=O)C2)c1 ?
Pf Dd2 inh: 8.9µM*

What do the screens show for `C[C@@H]1CN(c2ccc(C#N)cn2)C[C@@]1(O)C1CC1`?
Pf Dd2 inh: -7%

What do the screens show for `COc1ccc(-c2nnc3n2N(C(C)=O)C(c2ccc(Cl)c(Cl)c2)=C(C(C)=O)S3)cc1`?
Pf Dd2 inh: 77%

How did O=C1[C@H]2CN(Cc3ccc(F)cc3Cl)C[C@H]2C(=O)N1CCN1CCc2ccccc2C1 do in these assays?
Pf Dd2 inh: 4µM*

Results for O=C(c1ccccc1)N1CCC(c2nnc3n2C(C(=O)N2CCOCC2)CC3)CC1 (stereo not given) ?
Pf Dd2 inh: 9%

What do the screens show for `Cc1ccc(/C=C(\C#N)C(=O)Nc2cccc(Cl)c2)o1`?
Pf Dd2 inh: -9%

How did O=C(NC1CCN(c2cc(-c3ccccc3)[nH]n2)CC1)c1ccc(Cl)cc1 do in these assays?
Pf Dd2 inh: -1%

How did Cc1ccc(S(=O)(=O)N2CCN(C3CCN(CCC(C)C)C3=O)CC2)cc1Cl (stereo not given) do in these assays?
Pf Dd2 inh: 4µM*

How did CCC1C(=O)N(C)CCN1C(=O)c1coc(COc2ccc3c(c2)OCO3)n1 (stereo not given) do in these assays?
Pf Dd2 inh: -15%

What do the screens show for `N#Cc1ccc(CN2CCCC3(CNc4ccccc4[S+](=O)([O-])N3)C2)cc1` (stereo not given)?
Pf Dd2 inh: inactive

What do the screens show for `CCCC(=O)N1Cc2ccccc2CC2(CCN(CC)C2)C1` (stereo not given)?
Pf Dd2 inh: -13%[44.1 µM]

How did C[S+](=O)([O-])c1ccc(-c2cc(-c3cccnc3)c3cncn3c2)cc1 do in these assays?
Pf Dd2 inh: inactive

Results for COc1ccc(-c2cc(C[C@H]3CNCC[C@H]3CC(=O)N3CCOCC3)no2)cc1 ?
Pf Dd2 inh: 9%[44.1 µM]

What do the screens show for `O=C(NCc1ccco1)N1CC(c2noc(C3CCCN3CC3CC3)n2)C1` (stereo not given)?
Pf Dd2 inh: inactive

Results for O=C(Cc1ccncc1)N1CCC(N2C(=O)C3(CCCCC3)C2c2ccccc2)CC1 (stereo not given) ?
Pf Dd2 inh: inactive

Results for OCCOCCn1cnc(-c2ccccc2)c1COCc1ccccc1 ?
Pf Dd2 inh: -1%

How did O=C1N(C2CCOCC2)C[C@H]2CN(Cc3ccccc3F)CCN12 do in these assays?
Pf Dd2 inh: -4%[44.1 µM]

Results for Cc1cc(C)c(NC(=O)CN2C(=O)C3(SCC(=O)N3c3ccc(F)cc3)c3ccccc32)c(C)c1 (stereo not given) ?
Pf Dd2 inh: 10µM*

How did O=C(CC[C@@H]1CNC(=O)[C@@H]2C[C@H](NCc3ccc(F)cc3)CN12)NCc1ccc(F)cc1 do in these assays?
Pf Dd2 inh: 23%

What do the screens show for `COc1ccc(CC(=O)N2[C@@H]3CC[C@H]2CC(NC(=O)c2ccc(F)cc2)C3)cc1OC` (stereo not given in full)?
Pf Dd2 inh: inactive

How did O=C(c1ccccc1OCC1CCCN(Cc2ccsc2)C1)N1CCCC1 (stereo not given) do in these assays?
Pf Dd2 inh: -3%

Results for Nc1ccc(-c2cccc(CN3CCCC3)c2)cc1 ?
Pf Dd2 inh: -10%

How did CCn1c(CN(C)C)nnc1C1CCN(C(=O)c2ccn(C(F)F)n2)CC1 do in these assays?
Pf Dd2 inh: 11%

Results for CCc1nncn1C1CCN(S(=O)(=O)c2cccc(F)c2)CC1 ?
Pf Dd2 inh: -13%

How did COc1cccc(Cc2nc(C3CC(=O)N(Cc4ccccc4OC)C3)no2)c1 (stereo not given) do in these assays?
Pf Dd2 inh: inactive

What do the screens show for `O=C(Cn1nc2c(cc1=O)CCCCC2)NCCn1cnc2ccccc2c1=O`?
Pf Dd2 inh: -5%

How did O=C(NCc1cccc(Cl)c1)c1nnn2c1COC(c1ccc(Cl)cc1)C2 (stereo not given) do in these assays?
Pf Dd2 inh: inactive

Results for CC(C)NC(=O)N1CC[C@@H](CC(=O)O)[C@@H](CC2=NCCc3ccc(C(C)(C)C)cc32)C1 ?
Pf Dd2 inh: inactive

What do the screens show for `COc1ccc(-c2n[nH]c3c2C(c2ccccn2)N(C)C3=O)cc1` (stereo not given)?
Pf Dd2 inh: -13%

How did COc1ccc(F)cc1C(C(=O)O)N1CCCN(c2ncccn2)CC1 (stereo not given) do in these assays?
Pf Dd2 inh: -15%

What do the screens show for `Cc1cc(Cl)ccc1OCC(=O)N1[C@@H]2CC[C@H]1CC(NC(=O)c1ccc(F)cc1)C2` (stereo not given in full)?
Pf Dd2 inh: inactive

Results for Cc1ccccc1[C@H]1C[C@@H](O)[C@@H](O)[C@@H]1NS(=O)(=O)c1ccc(C#N)cc1 ?
Pf Dd2 inh: -13%[44.1 µM]

Results for COc1ccccc1CC(=O)N[C@H]1CN(S(C)(=O)=O)C[C@@H]1C(C)C ?
Pf Dd2 inh: -15%

How did CCn1cnnc1CC1CCNC1 (stereo not given) do in these assays?
Pf Dd2 inh: 14%

How did CCOC(=O)N1CCN(C2CCCN(Cc3cc(C)ccc3-n3cccn3)C2)CC1 (stereo not given) do in these assays?
Pf Dd2 inh: 10µM*

Results for COCCOCC(=O)N1CCOc2ccc(CN3CCc4ccccc4C3)cc2C1 ?
Pf Dd2 inh: 11µM*

What do the screens show for `COC[C@@H]1CN(C(=O)c2occc2C)C[C@H]1c1nc(C2CC2)no1`?
Pf Dd2 inh: -29%

Results for CN(C)C(=O)CN1CCCC(CO)(CC2CC2)C1 (stereo not given) ?
Pf Dd2 inh: -20%
